From PubChem BioAssay
A selection: hits, their analogues and other compounds. The true share with any hit is near 27%.
CYP2C9 inhib – blocks human cytochrome P450 2C9 | inhibition, % at 5 µM | AID 777 | hit rate 20% among 96,000 | P11712 | CYP2C9 Supersomes, luciferin-H conversion, luminescence;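 active = blocking of liver enzyme CYP2C9 beyond about 50% at 5 µM, limit read from the data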
CYP2C19 inh – inhibitors of human CYP2C19; CYP2C19 Supersomes, luciferin-H EGE luminescence, 30 min; P33261; inhibition, % at 5 µM; hit rate 21% among 96,000;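 active = CYP2C19 inhibition above a set limit at 5 µM in the primary screen, cut at about 50% in these data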
Target sequence (P33261 whole entry, looked up): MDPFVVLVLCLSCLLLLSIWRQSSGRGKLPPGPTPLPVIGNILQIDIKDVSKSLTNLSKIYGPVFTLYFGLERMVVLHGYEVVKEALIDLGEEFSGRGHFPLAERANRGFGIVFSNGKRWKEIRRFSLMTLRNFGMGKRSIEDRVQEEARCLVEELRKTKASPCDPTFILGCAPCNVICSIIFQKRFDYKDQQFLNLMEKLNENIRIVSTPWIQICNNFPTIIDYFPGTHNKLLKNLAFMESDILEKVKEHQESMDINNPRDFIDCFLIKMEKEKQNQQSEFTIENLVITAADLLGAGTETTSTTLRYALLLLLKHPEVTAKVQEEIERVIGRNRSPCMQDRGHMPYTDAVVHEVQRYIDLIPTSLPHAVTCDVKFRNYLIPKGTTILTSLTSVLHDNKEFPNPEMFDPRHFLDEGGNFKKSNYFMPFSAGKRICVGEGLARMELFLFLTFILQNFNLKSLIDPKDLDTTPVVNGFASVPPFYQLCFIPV
CYP2C19 activ – activators of human cytochrome P450 2C19; activation factor at 5 µM; 96,000 tested, under 10 active; AID 1025; P33261; recombinant CYP2C19, luciferin-H EGE luminescence; hits give high values; 0 = fully inhibited enzyme, 1 = untreated enzyme;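 active = activation factor of at least 2 at 5 µM in the primary screen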
Cav32 inh – blocks human Cav3.2 T-type calcium channel | O95180 | Cav3.2-expressing cells, Fluo-4 calcium fluorescence FDSS; hits give low values | B-score at 10 µM | hit rate 4% among 100,000;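 active = single-dose well whose peak fluorescence ratio is a statistical outlier from its plate by either plate-standardised score or position-corrected B-score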
CYP2C9 activ – activators of human CYP2C9. P11712. activation factor at 5 µM. hit rate 1.4% among 96,000. recombinant CYP2C9, luciferin-H conversion, luminescence; hits give high values; factor 1 = untreated enzyme, 0 = blocked;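 active = activation factor of 2 or more for CYP2C9 at a 5 µM dose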
Each line names hits and unclear results; the compound was inactive in the other large screens.

O=c1c(Oc2ccccc2)coc2cc(O)cc(O)c12	none (no result: CYP2C9 inhib, CYP2C19 inh, CYP2C19 activ, CYP2C9 activ)
COc1c(C)cccc1C(=O)Nc1ccc(N2CCN(S(C)(=O)=O)CC2)cc1	none (no result: Cav32 inh)
O=C(c1cccs1)N1CCc2c([nH]c3ccccc23)C1c1ccc(Cl)cc1 (stereo unspecified)	CYP2C9 inhib 51.4
O=C(CN1CCOCC1)N1CCN(c2ccc3ccccc3n2)CC1	none (no result: CYP2C9 inhib, CYP2C19 inh, CYP2C19 activ, CYP2C9 activ)
CCOC(=O)c1c(Nc2ccccc2)sc(/C=C2\C=Nc3ccccc32)c1O	CYP2C9 inhib 72.8
CCN(CC)c1ccc(C2C3CCCCC3(O)CCN2CC(=O)N2CCCCC2)cc1 (stereo unspecified)	none
Cc1ccc(NC(=S)NCc2ccc3c(c2)OCO3)c(C)c1	CYP2C19 inh 90
CC12CCC(C(=O)N3CCN(c4ccccc4)CC3)(CC1=O)C2(C)C (stereo unspecified)	CYP2C19 inh 53.7
CCOC(=O)N1CCN(Cc2nc(N)nc(Nc3ccc(OCC)cc3)n2)CC1	none
O=C(c1ccccc1)N1CCN(S(=O)(=O)N2CCCCC2)CC1	CYP2C19 inh 86.9 (no result: Cav32 inh)
CCCCNC(=O)N(O)C1N(CCCC)C(=O)N(CC(=O)OC)C1(C)C (stereo unspecified)	none (no result: CYP2C9 inhib, CYP2C19 inh, CYP2C19 activ, CYP2C9 activ)
CC(C)(C)C1=C(C#N)C(c2cc3c(cc2Br)OCO3)C(C#N)=C(N)O1 (stereo unspecified)	none
Cc1nnc(SCC(=O)NC2CC2)n1CCc1ccccc1	none
CCCCN1CC(O)=C(c2nc3ccccc3s2)C1=N	CYP2C9 inhib 64
COc1cc(C(=O)N2CCN(S(=O)(=O)c3ccc(C)cc3)CC2)ccc1OCc1c(C)noc1C	CYP2C9 inhib 56, CYP2C19 inh 70
COc1ccc(Oc2c(C=O)c3ccccc3n2C)cc1	CYP2C19 inh 69.2
CC1CN(C(=O)/C=C/c2cccc([N+](=O)[O-])c2)CC(C)O1 (stereo unspecified)	none (no result: CYP2C9 inhib, CYP2C19 inh, CYP2C19 activ, CYP2C9 activ)
COc1ccc(C2=NOC(C3(S(=O)(=O)c4ccccc4)CC(O)C3)C2)cc1 (stereo unspecified)	none (no result: CYP2C9 inhib, CYP2C19 inh, CYP2C19 activ, CYP2C9 activ)
COc1ccc2c(c1)N(C)C(=O)CC(c1ccccc1)=N2	CYP2C9 inhib 98, CYP2C19 inh 94
CC1(C)N=C(SCC(=O)Nc2ccc(Cl)cc2Cl)C(c2ccccc2)=N1	CYP2C9 inhib 62, CYP2C19 inh 55, Cav32 inh -5.7
Cn1c(=O)oc2cc(S(=O)(=O)Nc3cccc(C(=O)O)c3)ccc21	none
Cc1cccc(CSC2=NCCN2C(=O)C2CC2)c1	CYP2C19 inh 80
Cc1cc(C)n2nc(SCc3cc(=O)oc4cc(C)c(C)cc34)nc2n1	none (no result: Cav32 inh)
COc1ccc(OC)c(C2=Nn3c(nnc3C3CCCCC3)SC2)c1	CYP2C9 inhib 78, CYP2C19 inh 94
CCN(CC)c1ccc(NC(=O)CN2CCN(c3nc(C)cc(C)n3)CC2)cc1	Cav32 inh -4.2
COc1ccccc1OCCn1cc(C(=O)c2ccco2)c2ccccc21	CYP2C9 inhib 84
CCc1nnc(NC(=O)c2ccc(S(=O)(=O)N(CC)CC)cc2)s1	none (no result: CYP2C9 inhib, CYP2C19 inh, CYP2C19 activ, CYP2C9 activ)
COc1ccccc1NC(=O)c1ccccc1SC	CYP2C9 activ 3.8
CC(=O)c1ccc(NC(=O)CSc2nnc(Cc3cccn3C)n2-c2ccc(F)cc2)cc1	none
COc1ccc(OC)c2[nH]c(=O)c(CCNC(C)=O)cc12	none
Cc1onc(-c2ccccc2)c1C(=O)Oc1cccnc1	CYP2C19 inh 51
COc1ccccc1CN1CCCC(C(=O)N(C)Cc2ccccc2)C1 (stereo unspecified)	none
O=C(c1ccco1)N1CCC(c2nc(-c3ccccc3Cl)no2)CC1	CYP2C9 inhib 57
CC(C)(Oc1ccc(Cl)cc1)C(=O)NCc1ccco1	CYP2C9 inhib 52
COc1ccc(Cl)cc1N1CC(c2nc3ccccc3[nH]2)CC1=O (stereo unspecified)	none (no result: CYP2C9 inhib, CYP2C19 inh, CYP2C19 activ, CYP2C9 activ)
CC(C)(C)NS(=O)(=O)c1ccc(CCC(=O)N2CCCCC2)cc1	CYP2C19 inh 61
Cc1noc(C(=O)NCc2ccc(F)cc2)c1Cl	none
CCn1cc(C(=O)NC(=S)Nc2cccc(O)c2)cn1	CYP2C19 inh 65
O=C(Oc1cc(-c2ccccc2)no1)c1ccc(Cl)cc1	none
COc1ccc(S(=O)(=O)Nc2ccc(O)c3ccccc23)cc1	CYP2C9 inhib 67.1, CYP2C19 inh 97.4
COc1ccc(-c2noc(CCCC(=O)O)n2)cc1	none
Nn1c(SCC(=O)Nc2ccccc2)nnc1-c1cccnc1	none
